Screens: PubChem, several laboratories
A selection: hits, their analogues and other compounds. The true share with any hit is near 2.2%.
Ba/F3 V617F tox = loss of viability in JAK2V617F-driven Ba/F3 cells | inhibition, % at 5.6 µM | actives 1.1% (n = 220,000) | Ba/F3 EpoR-JAK2V617F viability, ATP luminescence;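 active = inhibition above the campaign mean plus 3 SD over all tested compounds, cut at about 24% in these data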;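 note: cytokine-independent growth of Ba/F3 cells driven by EpoR plus mutant JAK2; 0% = DMSO-treated cells and 100% = JAK inhibitor I control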
APP 5UTR inh = APP translation inhibition; SH-SY5Y APP 5'UTR-luciferase reporter, luminescence; inhibition, % at 2 µM; actives 0.82% (n = 190,000); AID 1285;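 active = inhibition above a set limit, derived from the sample mean plus 3 SD, cut at about 45% in these data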
aSyn 5UTR inh = 5' untranslated region of α-synuclein, MLPCN primary screen. alpha-synuclein 5'UTR reporter, inhibitor activity. inhibition, % (tested at 7.5 µM). actives 0.82% (n = 300,000). AID 1813; in the data active = inhibition above about 60%;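 note: H4 neuroglioblastoma cells stably carrying SNCA 5'UTR luciferase fusion; 0% = DMSO wells and 100% = positive control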
IEC-6 tox = IEC-6 cytotoxicity, counter-screen for KLF5 inhibitors; luminescence viability; inhibition, % at 5 µM; actives 0.78% (n = 290,000); AID 1825; in the data active = inhibition above about 22%;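 note: 0% = plate median of test compound wells and 100% = cytotoxic reference compound wells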
KLF5 inh = inhibitors of KLF5 expression; DLD-1 KLF5 promoter-luciferase reporter, luminescence; AID 1700; actives 0.23% (n = 290,000); inhibition, % at 5 µM;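 active = inhibition above a per-plate limit of that plate's mean compound inhibition plus 3 SD, cut at about 60% in these data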;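 note: 0% = DMSO wells and 100% = LY294002 at 200 µM; higher means less KLF5 promoter-driven luciferase light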
BaF3 tox = reduces parental Ba/F3 cell viability, JAK2V617F counter-screen; CellTiter-Glo ATP luminescence; inhibition, % at 5.6 µM; actives 1.1% (n = 220,000);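 active = inhibition above a per-campaign cutoff, the mean inhibition of all tested compounds plus 3 SD, cut at about 27% in these data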;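 note: 0% = DMSO wells and 100% = JAK Inhibitor I control wells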
Starred values were filed as active, the others as inactive; / = not tested or not shown.

SMILES	Ba/F3 V617F tox	APP 5UTR inh	aSyn 5UTR inh	IEC-6 tox	KLF5 inh	BaF3 tox
Cc1nc(SCC(=O)Nc2cccc(Cl)c2)n[nH]1	1	-4	-6	2	-9	5
COCCCNc1nc(N)c([N+](=O)[O-])c(NC2CCCCC2)n1	/	/	90*	-2	-28	/
O=C(COC(=O)C1CC(=O)N(Cc2ccccc2)C1)Nc1ccc2c(c1)OCO2 (configuration not stated)	-4	53*	1	3	-31	-1
COc1cc(OC)c2cc(C(=O)N/N=C/c3cccc(OC)c3O)[nH]c2c1	0	/	47	3	39	-3
CC(=O)Nc1ccc(S(=O)(=O)N(Cc2cc3ccc(C)cc3[nH]c2=O)CC2CCCO2)cc1 (configuration not stated)	/	/	82*	1	-56	/
CCN1/C(=C/C=C/c2oc3ccc4ccccc4c3[n+]2CC)Oc2ccc3ccccc3c21	101*	54*	92*	1	-16	68*
CCc1cn([C@H]2C[C@H](O)[C@@H](CO)O2)c(=O)[nH]c1=O	4	15	0	2	-4	6
COc1ccc(C(=O)/C=C/C(=O)N(CC(=O)NC2CCCCC2)CC2CCCO2)c(O)c1 (configuration not stated)	3	71*	73*	11	-2	4
O=C(Nc1nc2ccc(F)cc2s1)c1ccccn1	6	-30	102*	71*	60	13
COc1ccc(/C=C/C(=O)c2cc(Br)ccc2OC(=O)c2ccco2)cc1OC	4	87*	-21	0	5	5
O=C1CCCC(O)=C1Sc1cc(Cl)c(Cl)cc1Cl	/	/	10	/	/	/
COc1cc(C(=O)NCC(c2ccco2)N2CCc3ccccc3C2)cc(OC)c1OC (configuration not stated)	/	/	2	/	/	/
CC(=O)Nc1ccc(NC(=O)C(C)OC(=O)CCC2CCCC2)cc1 (configuration not stated)	/	/	6	/	/	/
COc1ccccc1C(=O)Nc1cccc2c1CCCC2	/	/	4	14	-15	/
Cc1ccc(C)c(Cn2nnc3c(=O)[nH]c(C4CCCN(S(=O)(=O)Cc5ccccc5)C4)nc32)c1 (configuration not stated)	/	/	24	7	-22	/
N#CC1=C(SCC(=O)c2ccccc2)NC2=C(C(=O)CCC2)C1c1ccco1 (configuration not stated)	47*	68*	-305	12	-76	36*
COc1ccc(/C=C2/SC(=S)N(CCCC(=O)Nc3ccc(O)cc3)C2=O)cc1	0	/	68*	0	17	-2
Cn1c(N=Nc2ccccc2)nc2ccccc21	31*	-180	-19	38*	-190	31*
CN(CC(=O)Nc1ncn[nH]1)S(=O)(=O)c1ccc(Br)cc1	/	/	-3	-2	-26	/
CCOC(=O)C1=C(C)N(c2ccc(C)cc2)C(=O)/C1=C\c1ccc(O)c(OC)c1	-5	/	-8	1	-2	29*
O=C(N/N=C/c1cc([N+](=O)[O-])ccc1O)c1ccc(COc2ccc3c(c2)CCC3)o1	/	/	87*	7	26	/
CCc1cc2c(=O)n(Cc3ccco3)c(SCc3c(C)noc3C)nc2s1	5	50*	34	9	0	3
O=C(COC(=O)/C=C/c1ccccc1)Nc1cc(C(F)(F)F)ccc1N1CCOCC1	-1	-12	-14	-1	-15	2
COc1ccc(/C=C2/CCc3ccccc3C2=O)cc1OC	0	-101	-18	-2	-6	6
CCOc1ccc(/C=N/NC(=O)c2cc3c(OC)cc(OC)c(OC)c3[nH]2)cc1	/	/	-78	7	-5	/
SMILES	Ba/F3 V617F tox	APP 5UTR inh	aSyn 5UTR inh	IEC-6 tox	KLF5 inh	BaF3 tox
Cn1nc(C(C)(C)C)cc1C(=O)NCc1cc(F)cc2c1OCOC2	44*	/	-12	9	-19	57*
CSc1nnc(NC(=O)c2nc(S(=O)(=O)Cc3ccccc3F)ncc2Cl)s1	/	/	-9	3	-7	/
CCN(CC)CC(=O)N1CCCC(N2CCN(c3cccc(C(F)(F)F)c3)CC2)C1 (configuration not stated)	/	/	1	-4	-2	/
CC1(C)Cc2nc(-c3ccccc3)nc(SCC(O)CO)c2CO1 (configuration not stated)	1	/	0	3	-27	61*
CC1CCCCN1C(=O)CCn1c(=S)oc2ccccc21 (configuration not stated)	16	/	-9	-3	2	50*
CCN(CC)S(=O)(=O)c1ccc(/C=C/C(=O)Nc2ccc(N3CCOCC3)cc2)cc1	4	/	7	-4	48	0
O=C(NC(=S)Nc1cccc2cccnc12)c1ccccc1	-5	-8	-43	-2	-14	102*
